Values joined by “and” are separate entries in the source; they are usually repeats but may differ in a detail not shown here. Equal values may be shown once. For some assays here: Measured potencies and affinities stand elsewhere. Active and inactive are the calls of the source.
Key:
[1] = Ebola virus entry assay, green fluorescence channel
[2] = Ebola virus entry assay, ratio channel readout
[3] = Ebola virus entry assay, blue channel fluorescence
[4] = Ebola virus entry assay, ratio channel
[5] = Ebola virus entry assay, reporter ratio channel; AC50: Channel type: primary unless noted; outcome: Channel type: primary unless noted
[6] = Ebola virus entry cell assay, ratio channel
[7] = Ebola virus entry assay, green channel fluorescence
[8] = Ebola virus entry assay, blue channel fluorescence; remark: listed apart in the source
[9] = Ebola virus entry assay, blue channel (ratio component)
[10] = Ebola virus entry reporter assay, green channel fluorescence

Structure (SMILES) | outcome [1] | outcome [2] | AC50 [3] | AC50 [4] | AC50 [5] | outcome [6] | AC50 [6] | AC50 [2] | outcome [5] | outcome [3] | outcome [7] | outcome [8] | outcome [9] | outcome [10]
CCN(CC)C(=S)SSC(=S)N(CC)CC | inactive | inactive | 7.08 µM (active) | 7.94 µM (active) and 22.4 µM (active) | 7.94 µM (active) and 22.4 µM (active) | inactive | – | – | – | – | – | – | – | –
O[C@@H](CNC[C@H](O)[C@H]1CCc2cc(F)ccc2O1)[C@@H]1CCc2cc(F)ccc2O1 | inactive | inactive | 7.94 µM (active) | 3.55 µM (active) | 3.55 µM (active) | – | 5.01 µM (active) | – | – | – | – | – | – | –
OCCN1CCN(CCCN2c3ccccc3Sc3ccc(C(F)(F)F)cc32)CC1 | inactive | inactive | 3.55 µM (active) | 3.16 µM (active) | 3.16 µM (active) | – | 8.91 µM (active) | – | – | – | – | – | – | –
CCN(CC)CCNC(=O)c1c(C)[nH]c(/C=C2\C(=O)Nc3ccc(F)cc32)c1C | inactive | – | 1 µM (active) | 0.708 µM (active) | – | – | 3.16 µM (active) | 3.17 µM (active) | inactive [Channel type: confirmation] | – | – | – | – | –
O[C@@H](c1cc(C(F)(F)F)nc2c(C(F)(F)F)cccc12)[C@H]1CCCCN1 | inactive | – | 1.58 µM (active) | 1.58 µM (active) | 1.58 µM (active) | – | 5.62 µM (active) | 5.63 µM (active) | – | – | – | – | – | –
O=C1Cc2cc(CCN3CCN(c4nsc5ccccc45)CC3)c(Cl)cc2N1 | inactive | inactive | 22.4 µM (active) | 17.8 µM (active) | 17.8 µM (active) | – | 15.8 µM (active) | – | – | – | – | – | – | –
COCCCC/C(=N\OCCN)c1ccc(C(F)(F)F)cc1 | inactive | inactive | 15.8 µM (active) | 14.1 µM (active) | 14.1 µM (active) | inactive | – | – | – | – | – | – | – | –
CC[C@]1(O)C[C@@H]2CN(CCc3c([nH]c4ccccc34)[C@@](C(=O)OC)(c3cc4c(cc3OC)N(C)[C@H]3[C@@](O)(C(=O)OC)[C@H](OC(C)=O)[C@]5(CC)C=CCN6CC[C@]43[C@@H]65)C2)C1 | inactive | inactive | 0.794 µM (active) | 1 µM (active) and 891 nM (active) | 1 µM (active) and 891 nM (active) | – | 0.01 µM (active) | – | – | – | – | – | – | –
Cc1c(OCC(F)(F)F)ccnc1CS(=O)c1nc2ccccc2[nH]1 (stereo not given) | inactive | inactive | – | – | – | inactive | – | – | inactive | inactive | inactive | inactive | inactive | inactive
CC1OC(C)OC(C)O1 (stereo not given) | inactive | inactive | – | – | – | inactive | – | – | inactive | inactive | inactive | inactive | inactive | inactive
c1cnc2cc3c(cc2n1)C1CNCC3C1 | inactive | inactive | – | – | – | inactive | – | – | inactive | inactive | inactive | inactive | inactive | –
CC1(C)S[C@@H]2[C@H](NC(=O)C(C(=O)O)c3ccccc3)C(=O)N2[C@H]1C(=O)O (stereo not given in full) | inactive | inactive | – | – | – | inactive | – | – | inactive | inactive | inactive | inactive | inactive | –
Cc1nc2n(c(=O)c1CCN1CCC(c3noc4cc(F)ccc34)CC1)CCC[C@H]2O | inactive | inactive | – | – | – | inactive | – | – | inactive | inactive | inactive | inactive | inactive | –
Cc1nc(-c2ccc(OCC(C)C)c(C#N)c2)sc1C(=O)O | inactive | inactive | – | – | – | inactive | – | – | inactive | inactive | – | inactive | inactive | inactive
NNCCc1ccccc1 | inactive | inactive | – | – | – | inactive | – | – | inactive | inactive | inactive | inactive | inactive | –
C[N+]1(C)CCC(OC(=O)C(O)(c2ccccc2)C2CCCC2)C1 (stereo not given) | inactive | inactive | – | – | – | inactive | – | – | inactive | inactive | inactive | inactive | inactive | –
OCCN1C[C@H](O)[C@@H](O)[C@H](O)[C@H]1CO | inactive | inactive | – | – | – | inactive | – | – | inactive | inactive | inactive | inactive | inactive | inactive
Nc1nc2c(ncn2COC(CO)CO)c(=O)[nH]1 | inactive | inactive | – | – | – | inactive | – | – | inactive | inactive | inactive | inactive | inactive | –
N[C@@H](Cc1ccc(N(CCCl)CCCl)cc1)C(=O)O | inactive | inactive | – | – | – | inactive | – | – | inactive | inactive | inactive | inactive | inactive | inactive

From PubChem BioAssay (NCATS)
